Measured values taken from PubChem BioAssay AID1222 (Sanford-Burnham Center for Chemical Genomics, 2008).
Out of some 190,000 compounds screened, fewer than 10 were called active. A selection follows. Measured potencies and affinities stand elsewhere. A number with no mark means an inactive call.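 How the source made its calls: active means EC50 below 50 µM in the dose-response confirmation; inactive means the rest.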

Assay: protection against thapsigargin-triggered cell killing – 384-well, CSM14.1, ATP luminescence, primary screen (AID 1222);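 further: death triggered by thapsigargin at about 15 µM added after 2 h compound pretreatment; cell ATP read after overnight thapsigargin exposure of roughly 18 to 22 hours; reference of the scale not given here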
Conditions: CSM14.1 thapsigargin-induced death rescue, at 20 µM, active compounds read high

| SMILES | cellular ATP content (survival) |
| --- | --- |
| O=C(NCC1CC1)[C@@H]1C[C@H]1[C@@H](NP(=O)(c1ccccc1)c1ccccc1)c1ccccc1 | -1.2% |
| CC(=O)c1ccc(OCCCN2CCCCC2)cc1 | -1.3% |
| O=C(COC(=O)c1cc(Br)ccc1O)Nc1cc(S(=O)(=O)N2CCCC2)ccc1Cl | -0.8% |
| O=C(NCCCN1CCCC1)c1cc2c(Cl)nc3ccccc3c2s1 | -12% |
| CC(=O)Cn1c(N2CCC(Cc3ccccc3)CC2)nc2c1c(=O)[nH]c(=O)n2C | -1.8% |
| CCn1c(SCc2ccccc2Cl)nc2nc3c(cc2c1=O)CCCC3 | -4.7% |
| CC(=O)Nc1ccc(OCc2cccc([N+](=O)[O-])c2)cc1 | 1.1% |
| O=C(CSc1nc2ccccc2[nH]1)Nc1nc(-c2cccc(Br)c2)cs1 | -3.8% |
| CCOC(=O)C1CCN(C(=O)CCS(=O)(=O)c2ccc3c(c2)CC(C)N3C(=O)CC)CC1 (centres undefined) | 0.4% |
| Cc1ccc(C)c(N2CCN(C(=O)CN(C)S(=O)(=O)c3cnc[nH]3)CC2)c1 | -1.7% |
| O=C(NCCO)c1cccc2c1C(=O)c1ccccc1-2 | -1.3% |
| Cc1[nH]c2ccccc2c1C(=O)COC(=O)Cn1c(C(F)(F)F)nc2ccccc21 | 0.2% |
| Cc1ccc(CNS(=O)(=O)/C=C/c2ccc3c(c2)OCO3)cc1 | -2.2% |
| CC(=O)Nc1ccccc1C(=O)N1CCN(c2cccc(C)c2C)CC1 | -1.4% |
| O=C(NCc1ccccn1)C1CC(c2ccc(F)cc2)=NO1 (centres undefined) | -1% |
| CSc1nccc(N2CCN(c3ccc(F)cc3)CC2)n1 | 5.7% |
| Cc1ccc(NC(=O)c2ccc(OC(=S)N3CCOCC3)cc2)cc1 | -1.3% |
| Cc1cc(C)n(C(=O)COc2c(C)cccc2C)n1 | -2.8% |
| CCc1ccc(-c2nc(CCl)cs2)cc1 | -1.7% |
| C=CCNCCCCOc1ccc(C)cc1[N+](=O)[O-] | -1.5% |

| SMILES | cellular ATP content (survival) |
| --- | --- |
| CN(C)S(=O)(=O)c1ccc(C(=O)OCc2ccc(C#N)cc2)cc1 | -0.2% |
| C(=N\Nc1nc(N2CCOCC2)nc(N2CCOCC2)n1)/c1cccnc1 | 1.2% |
| CCOC(=O)c1cc2cc([N+](=O)[O-])cc(OC)c2oc1=O | 0% |
| CC(=O)c1c(C)[nH]c(C(=O)COC(=O)CCSc2ccccc2)c1C | 0.3% |
| COc1ccc(-c2csc(Nc3ccccc3)n2)cc1 | -1.2% |
| C=CC[C@@H]1Cc2c(Br)ccc(Br)c2[C@@H](CC=C)N1 | -0.9% |
| Cc1ccccc1OCc1nnc(SCC(=O)Nc2ccc3nc(SCC(=O)Nc4ccccc4)sc3c2)n1C | -0.5% |
| COc1cc(NC(=O)CN2c3cccc4cccc(c34)S2(=O)=O)cc(OC)c1OC | -1% |
| C=CCn1c(=O)c(C(=O)OCC)c(O)c2ccccc21 | -1.4% |
| CC(C)c1ccc(N2C(=O)CSC23C(=O)N2CCCc4cccc3c42)cc1 (centres undefined) | -0.3% |
| O=C1CCc2cc(S(=O)(=O)NC(Cc3ccccc3)C(=O)NC3CCCCC3)ccc2N1 (centres undefined) | 0% |
| Cc1ccc(CCNC(=O)C2CCN(C(=O)N(C)C)CC2)cc1 | -1.1% |
| CCOC(=O)CC1ON(C)C(=O)N1c1ccc(Cl)cc1Cl (centres undefined) | 0.4% |
| COc1cc(/C=N/Nc2nc(Nc3ccccc3)nc(N3CCCCC3)n2)ccc1OCC(=O)O | -1.5% |
| COCCN(C(=O)Cc1cccs1)C(C(=O)NC1CCCC1)c1ccc(OC)c(OC)c1 (centres undefined) | -1% |
| Cc1ccc(-c2nnc(CSc3nnc(COc4cccc5ccccc45)n3-c3ccccc3)o2)cc1 | 0.6% |
| CC(C)=CCN1CCN(Cc2ccc(C)s2)CC1CCO (centres undefined) | 0.8% |
| c1cnc2c(SCc3ccc(-c4nnco4)cc3)cccc2c1 | -0.4% |
| CC(=O)Nc1nc2ccc(NC(=O)c3ccco3)cc2s1 | -5.6% |
| O=C1OC(Cc2ccccn2)C(=O)C1=C1SCCS1 (centres undefined) | -2.9% |

| SMILES | cellular ATP content (survival) |
| --- | --- |
| O=C(c1ccc(Cl)c(S(=O)(=O)N2CCCCCC2)c1)N1CCN(c2ccccc2O)CC1 | 0.3% |
| NS(=O)(=O)c1ccc(CCNC(=O)CN2CCN(c3cccc(Cl)c3)CC2)cc1 | -2.9% |
| Cn1c(N)c(C(=O)COC(=O)c2ccnc3ccccc23)c(=O)n(C)c1=O | -2.1% |
| O=C1CCCN1CCCN1C(=O)N[C@@H](Cc2ccccc2)C1=O | 2% |
| Cc1cc(C)cc(OCC(=O)NNC(=O)C2CCCO2)c1 (centres undefined) | -0.3% |
| CC1CCCC(NC(=O)COC(=O)Cc2ccsc2)C1C (centres undefined) | -1.7% |
| Cc1ccc(CSCc2nnc(SCC(=O)N3CCN(c4ccccc4)CC3)n2C)cc1 | 2% |
| N#Cc1ccccc1Cn1cc(/C=C/[N+](=O)[O-])c2ccccc21 | 4% |
| O=C(CCn1nnc2ccccc21)Nc1nnc(-c2ccccc2F)s1 | 0.6% |
| Cc1ccc(C)c(N2CCN(C(=O)COc3cc(=O)n(C)c4ccccc34)CC2)c1 | -0.1% |
| Cc1ccc(CNC(=O)C(=O)NCC2OCCN2C(=O)c2cccs2)cc1 (centres undefined) | -0.2% |
| CCN1C=C(Cc2ccc(OC)cc2)C2=C(C1)C(c1ccc(OC)cc1)C(C#N)=C(N)O2 (centres undefined) | -1.8% |
| O=C(N/N=C/c1ccc(OCC(=O)N2CCCCC2)cc1)c1ccccc1O | 2.1% |
| CCC1Sc2ccccc2N(CC(=O)NC2CCCC2)C1=O (centres undefined) | -1.6% |
| Cc1ccc(C(=O)N/C(=C\c2ccc(Br)cc2)c2nc(=S)[nH][nH]2)cc1 | -11.2% |
| COc1ccc(OC)c(NC(=O)C2CCC(CNc3c(N4CCC(C)CC4)c(=O)c3=O)CC2)c1 (centres undefined) | 1.6% |
| O=CN1CCN(C(=O)c2ccc([N+](=O)[O-])cc2)CC1 | 1.3% |
| COc1cccc(C(=O)CSc2nnc(CNS(C)(=O)=O)n2-c2ccc(C)cc2)c1 | 0.4% |
| COCc1ccc([C@@H]2C[C@H]3CN(Cc4ccccc4C)C(=O)[C@]34CCCN24)o1 | 6.6% |
